Only some compounds are listed: those with a hit (about 1.6% of all), similar ones and a draw of the others.
KCNQ2 block – KCNQ2 (rat) channel inhibition; B-score at 10 µM; 310,000 compounds, 1.1% hits; CHO-K1 KCNQ2, FluxOR thallium flux, 20 min; active compounds read low; O88943;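 active means fluorescence ratio B-score at most minus 3 library SDs, with starting brightness B-score within 2 library SDs, cut at about -5.5 in these data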
KCNQ2 pot – potentiators of rat KCNQ2 potassium channel. CHO-K1 KCNQ2, FluxOR thallium flux fluorescence; active compounds read high. B-score at 10 µM. O88943. 310,000 compounds, 0.54% hits;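 active means fluorescence ratio B-score at least 3 SD of library B-scores, with initial fluorescence B-score within 3 of them, cut at about 5.3 in these data; same plate scores as AID 2156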;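 further: B-score of peak minus minimum over baseline fluorescence ratio after K+ and Tl+ stimulus; positive B-score means potentiation of KCNQ2 with more thallium influx and brighter signal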
Kir21 conf inh – confirmation of mouse Kir2.1 potassium channel inhibitors. AID 2032. Tl flux remaining, % of negative control (active compounds read low), % at 10 µM. 2,300 compounds, 41% hits. Kir2.1-expressing cells, FluxOR thallium flux fluorescence; active compounds read low. shares compounds with KCNQ2 pot;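 active means Primary-screen hit whose thallium flux fell at least 3 control SD below untreated wells in both duplicates, with normal baseline fluorescence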;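 further: 0% = blank wells without stimulus and 100% = stimulated no-compound controls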
Target sequence (P35561 whole entry, looked up): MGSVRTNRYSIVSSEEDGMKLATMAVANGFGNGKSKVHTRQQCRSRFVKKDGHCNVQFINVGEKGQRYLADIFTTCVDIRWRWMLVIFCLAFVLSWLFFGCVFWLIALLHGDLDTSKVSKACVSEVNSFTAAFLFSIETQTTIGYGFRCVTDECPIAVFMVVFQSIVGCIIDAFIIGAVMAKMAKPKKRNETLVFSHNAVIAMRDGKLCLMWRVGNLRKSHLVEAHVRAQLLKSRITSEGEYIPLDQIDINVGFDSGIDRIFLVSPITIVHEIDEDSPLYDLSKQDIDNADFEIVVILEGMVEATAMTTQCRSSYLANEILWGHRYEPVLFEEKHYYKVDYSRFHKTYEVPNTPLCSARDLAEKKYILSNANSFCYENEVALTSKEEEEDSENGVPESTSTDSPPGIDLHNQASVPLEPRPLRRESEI
HEK293 Tl flux – parental HEK293 activity in Kir2.1 inhibitor counter-screen | parental HEK293 cells, FluxOR thallium flux fluorescence; 0% = unstimulated blank wells | shares compounds with KCNQ2 pot | FluxOR signal as % of negative control (100 = no effect), % at 10 µM | 2,300 compounds, 19% hits | AID 2105;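 active means dye signal at least 3 control SD above or below untreated wells in both duplicates, raw fluorescence within 3, either direction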;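 further: percent is based on the flux ratio of peak minus minimum fluorescence over baseline F0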
CHO-K1 ctr – counter-screen for KCNQ2 potentiators: effect in parental CHO-K1 cells. shares compounds with KCNQ2 pot. 1,200 compounds, 43% hits. FluxOR thallium flux fluorescence; zero = vehicle mean+3SD, 100% = vehicle-minus-blank window. activity increase over 3SD of controls, % at 10 µM;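 active means signal rise of at least 3 SD above the untreated control mean, in both duplicate wells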;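 further: counter screen of KCNQ2 potentiator hits so any rise reflects channel-independent effects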
KCNQ1 sel pot – tests whether KCNQ2 potentiators also act on human KCNQ1. shares compounds with KCNQ2 pot. 1,200 compounds, 28% hits. CHO KCNQ1 stable, FluxOR thallium flux fluorescence; beyond 3SD, as % of vehicle-control signal. activation over 3SD threshold, % at 10 µM;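 active means fluorescence ratio rise of at least 3 SD of vehicle wells above their mean, in both replicate wells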;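 further: 0% = vehicle mean plus 3 SD and 100% = vehicle minus unstimulated blank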
KCNQ2 pot confirm – rat KCNQ2 channel potentiator confirmation | CHO-KCNQ2 cells, FluxOR thallium flux fluorescence | 1,200 compounds, 68% hits | potentiation, less the hit threshold, % at 10 µM | shares compounds with KCNQ2 pot | AID 2287;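 active means fluorescence ratio rising 3 SD or more over the vehicle control mean in both replicates, plus primary screen hit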;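 further: peak minus minimum thallium fluorescence divided by baseline after K/Tl stimulus; 0% = vehicle mean plus 3 SD and 100% = vehicle minus unstimulated blank difference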
Kir21 spec – selectivity of KCNQ2 potentiators: effect on mouse Kir2.1 | 1,200 compounds, 2% hits | AID 2345 | HEK293 Kir2.1, FluxOR thallium flux fluorescence | shares compounds with KCNQ2 pot | activity over 3SD threshold, % at 10 µM;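 active means fluorescence ratio rise of at least 3 SD above the vehicle-control mean, seen in both replicates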;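 further: 0% = vehicle mean plus 3 SD and 100% = vehicle minus no-stimulus blank window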
KCNQ2 W236L MoA – potentiates the retigabine-insensitive rat KCNQ2 W236L mutant channel; current increase over 3SD of negative controls (%), active compounds read high, % at 25 µM; CHO KCNQ2-W236L, automated patch clamp current; shares compounds with KCNQ2 pot; 940 compounds, 10% hits;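 active means current increase at least 3 SD of the untreated controls above them in both duplicate recordings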
* marks the source's active call; other numbers are inactive results; i = inactive; / = no result shown.

SMILES | KCNQ2 block | KCNQ2 pot | Kir21 conf inh | HEK293 Tl flux | others
O=[N+]([O-])c1cccc(S(=O)(=O)NC2CC3CCC2C3)c1 (configuration not stated) | i | / | / | /
O=C(NC(=S)Nc1ccc(N2CCCCC2)cc1)c1cccs1 | i | 5.8* | i | 126%* | CHO-K1 ctr=-8;KCNQ1 sel pot=-10;KCNQ2 pot confirm=3.0*;Kir21 spec=-38;KCNQ2 W236L MoA=i
Fc1cccc2sc(Nc3nnc(-c4ccco4)o3)nc12 | i | 16* | i | 310%* | CHO-K1 ctr=130*;KCNQ1 sel pot=-2;KCNQ2 pot confirm=45*;Kir21 spec=-35;KCNQ2 W236L MoA=i
Cc1ccc(NC(=S)NCCc2c[nH]c3ccccc23)c(C)c1 | i | / | 76%* | i
Cc1ccc(C(=O)Nc2nc(C)c(C(=O)Nc3ccc4c(c3)CCC4)s2)cc1 | i | / | / | /
COc1cc2[nH]c(C(=O)NCc3ccccc3)cc2c(OC)c1OC | i | / | i | i
O=S(=O)(c1ccc(Cl)c(NC(=S)Nc2ccccc2N2CCOCC2)c1)N1CCOCC1 | i | 0.82 | / | /
COc1ccc2c(c1)-c1c(ssc1=S)C(C)(C)N2C(=O)CSC1=NCCS1 | i | / | / | /
COc1ccc(-c2cc(C(=O)N(C)Cc3cccc(OC)c3OC)c3ccccc3n2)cc1OC | i | / | / | /
CN1CCc2c(sc(NC(=O)C3CCN(S(=O)(=O)c4cccs4)CC3)c2C(N)=O)C1 | i | 0.59 | / | /
COc1ccccc1N1CCN(C(=O)COc2ccc(Cl)cc2Br)CC1 | i | / | / | /
COc1ccc(S(=O)(=O)NCC2CCCO2)cc1NC(=O)c1ccc(Cl)cc1 (configuration not stated) | i | 0.5 | / | /
C#CCn1c(=NC(=O)CSC(C)=O)sc2cc(F)ccc21 | i | 20* | i | i | CHO-K1 ctr=-5;KCNQ1 sel pot=-21;KCNQ2 pot confirm=62*;Kir21 spec=-34;KCNQ2 W236L MoA=36%*
O=C(Cn1ncc2c3ccccc3n(Cc3ccccc3)c2c1=O)N1CCN(c2ccccn2)CC1 | i | 7.5* | i | i | CHO-K1 ctr=-13;KCNQ1 sel pot=42*;KCNQ2 pot confirm=20*;Kir21 spec=-35;KCNQ2 W236L MoA=i
Oc1ccc(C2=NN(c3ccccc3)C(c3ccc(F)cc3)C2)cc1 (configuration not stated) | i | 12* | i | i | CHO-K1 ctr=3.9*;KCNQ1 sel pot=-14;KCNQ2 pot confirm=-16;Kir21 spec=-25
CCN1CCN(c2nc(C)c3c(n2)CC(C)CC3=O)CC1 (configuration not stated) | i | 0.57 | / | /
COc1ccc(C(=O)CCS(=O)(=O)c2ccc(F)cc2)cc1OC | i | 6.6* | i | i | CHO-K1 ctr=36*;KCNQ1 sel pot=60*;KCNQ2 pot confirm=24*;Kir21 spec=-52;KCNQ2 W236L MoA=6.0%*
O=C(Nc1ccc2ccccc2c1)c1ccc(Cl)cc1Cl | i | 0.71 | / | /
CCS(=O)(=O)c1ccc2oc(SCC(=O)NC(C)C3CC4CCC3C4)nc2c1 (configuration not stated) | i | 10* | i | i | CHO-K1 ctr=-17;KCNQ1 sel pot=-14;KCNQ2 pot confirm=21*;Kir21 spec=-37;KCNQ2 W236L MoA=i
COc1ccc(C(=O)N=C2SC3CS(=O)(=O)CC3N2Cc2ccc(F)cc2)cc1 (configuration not stated) | i | / | / | /
Cc1ccsc1/C=N/NC(=O)Cc1ccc(Cl)cc1 | i | / | / | /
c1ccc(-c2csc3ncnc(N4CCOCC4)c23)cc1 | i | / | / | /
Cn1ncc(C#N)c1/N=C/N1CCCC1 | i | 0.14 | / | /
Cc1c(Cl)cccc1NC(=O)C(=O)NNC(=O)c1ccccc1F | i | 22* | i | 426%* | CHO-K1 ctr=-6;KCNQ1 sel pot=-11;KCNQ2 pot confirm=73*;Kir21 spec=-7;KCNQ2 W236L MoA=i
CCCCCCn1c(C(C)NC(=O)c2ccco2)nc2ccccc21 (configuration not stated) | -6.2* | -6.2 | 54%* | i
SMILES | KCNQ2 block | KCNQ2 pot | Kir21 conf inh | HEK293 Tl flux | others
Cc1occc1C(=O)Nc1ccc2ccccc2c1 | i | 13* | i | i | CHO-K1 ctr=105*;KCNQ1 sel pot=-17;KCNQ2 pot confirm=60*;Kir21 spec=-30;KCNQ2 W236L MoA=i
COc1ccccc1NC(=O)c1ccc2c(c1)N(CC(=O)NC(C)(C)C)C(=O)C(C)(C)O2 | i | / | / | /
COc1ccc(CCNC(=O)COc2ccc(N(C)S(=O)(=O)c3ccc(Cl)cc3)cc2)cc1 | -6.5* | -6.5 | i | i
C=CCn1c(SCC(=O)N2CCOCC2)nc2sc3c(c2c1=O)CCCC3 | i | 2.5 | / | /
CN(CC(=O)Nc1ccc(Cl)cc1)C(=O)CNC(=O)c1ccc(Br)o1 | i | 0.63 | / | /
CCCCn1c(-c2csc(C(C)C)c2)n[nH]c1=S | i | 8.1* | / | / | CHO-K1 ctr=-2;KCNQ1 sel pot=22*;KCNQ2 pot confirm=3.4*;Kir21 spec=-55;KCNQ2 W236L MoA=40%*
Cc1cc(C)c(S(=O)(=O)c2cccc(Cl)c2)c(=O)[nH]1 | i | 1.7 | / | /
CCCCCCC(O)(c1ccc(OC)cc1)C(CN1CCOCC1)c1ccccc1 (configuration not stated) | i | 6.4* | i | i | CHO-K1 ctr=-24;KCNQ1 sel pot=-9;KCNQ2 pot confirm=6.2*;Kir21 spec=-45;KCNQ2 W236L MoA=i
CCOC(=O)C1(Cc2ccccc2C)CCCN(S(=O)(=O)CC)C1 (configuration not stated) | i | / | / | /
Clc1ccc2c(c1)-c1nnc(Br)n1-c1ccccc1S2 | i | 1 | 66%* | 70%*
Cc1ccc(S(=O)(=O)c2nnn(-c3cccc(F)c3)c2N)cc1 | i | / | / | /
COc1cccc(CNC(=O)N2CCN(c3ccccc3Cl)CC2)c1 | i | 0.46 | / | /
Cn1c(=O)n(C)c2cc(N3CCOCC3)c(NC(=O)c3ccc(F)cc3)cc21 | i | 1.1 | / | /
COc1ccc(NC(=O)CC(C)n2ccnc2)cc1 (configuration not stated) | i | / | / | /
COc1ccc(/C=N/Nc2cc(C)nc3ccccc23)cc1 | i | / | 35%* | i
CCN(c1cccc(C)c1)S(=O)(=O)c1ccc2c(c1)NC(=O)CS2 | i | / | 62%* | i
CCOC(=O)C1CCN(C(=O)c2cc3cc(C)ccc3[nH]2)CC1 | i | / | / | /
C=CCN(Cc1nc(-c2ccccc2)no1)C(=O)c1ccco1 | i | / | / | /
COc1cccc(NC(=O)N2CCCC2C(=O)NCc2ccc(Cl)cc2)c1 (configuration not stated) | i | 0.52 | / | /
CCC1CCCCN1C(=O)CCNC(=O)Cn1cnc2ccccc2c1=O (configuration not stated) | i | 0.02 | / | /
O=C(Nc1ccccc1C(=O)NCCc1ccccc1)c1cnccn1 | i | / | / | /
CC(=O)N(CN1C(=O)c2ccccc2C1=O)c1ccc2c(c1)oc1ccccc12 | i | / | / | /
O=S(=O)(NCc1ccccc1)NCc1ccc(Cl)cc1Cl | i | / | / | /
CCOC(=O)C1=NN(C(=O)c2ccc(C)cc2)C(O)(c2ccc(Cl)cc2)C1 (configuration not stated) | i | 25* | i | 380%* | CHO-K1 ctr=0.0*;KCNQ1 sel pot=-18;KCNQ2 pot confirm=57*;Kir21 spec=-15;KCNQ2 W236L MoA=i
